# Data from PubChem BioAssay (NCATS).
# Results filed as inconclusive are left out. Active and inactive are the calls of the source. Calls follow the shape of the dose curve; as a rule, active = well fitted activation curve with a large enough effect; inconclusive = small, poorly fitted or top-dose-only effect; inactive = flat fitted curve, though single readings scatter.
# Assay: Validation screen for small molecules that induce DNA re-replication in SW480 colon adenocarcinoma cells (AID 504364); as to activity (re-replication induction): 0% is about no effect
# Details: DNA re-replication phenotype (high-content imaging); series mostly up to 46.1 µM; activity (re-replication induction): at the top concentration
# From the text: H Molecular Libraries Probe Production Network [MLPCN]
# NIH Chemical Genomics Center [NCGC]
# Assay Provider: Melvin DePamphilis, NICHD, NIH
# Eukaryotic cells normally restrict genome duplication to once per cell division. When this process is aberrant, DNA re-replication occurs when cells reinitiate DNA replication before the first round of replication is complete. DNA re-replication induces the DNA damage response, arrests cell proliferation, and triggers apoptosis. The cell cycle components cyclin A, Cdt-1, Cdc6 and geminin are critical regulators of this process and their misregulation results in DNA re-replication in normal and cancer cells. To identify compounds that induce re-replication in normal cells, an image-based assay was used to measure DNA content of nuclei, as detected by the fluorescent DNA binding dye, Hoechst. Cell nuclei were imaged by a fluorescence scanning plate imager and compounds that induce DNA re-replication were identified by the increase of nuclei with elevated fluorescence intensity.#
# For screening, 250 cells in 5 uL/well were dispensed into black clear 1536-well plates (Aurora) using a solenoid-based dispenser. Following transfer of 23 nL compound or DMSO vehicle by a pin tool, the plates were incubated 48 hr at 37 C and 5% CO2. After addition of 1 uL/well Hoescht stain, the plates were incubated 40 min at 37 C, 5% CO2 and total intensity of fluorescent objects (nuclei) were enumerated by an Acumen Explorer Ex3 (TTP LabTech) fluorescence scanning plate imager (405 nm excitation, 500-530 nm emission).
# Keywords: NIH Roadmap, MLPCN, MLI, MLSMR, qHTS, NCGC, DNA replication, cancer
# Potency is read from the fitted curve at half-maximal effect.
Compound,activity (re-replication induction),Potency
NCC(CC(=O)O)c1ccc(Cl)cc1 (centres undefined),8.47% (inactive),
C=C(C)[C@H]1Cc2c(ccc3c2O[C@@H]2COc4cc(OC)c(OC)cc4[C@@H]2C3=O)O1,,920 nM (active)
COc1ccc(Cc2nccc3cc(OC)c(OC)cc23)cc1OC,-15.6% (inactive),
c1ccc2c(c1)OCC(C1=NCCN1)O2 (centres undefined),1.87% (inactive),
NCC(O)c1ccc(O)cc1 (centres undefined),0.286% (inactive),
Clc1cccc(N2CCNCC2)c1,-1.42% (inactive),
Nc1ccncc1,1.88% (inactive),
CC(=O)[C@H]1CC[C@H]2[C@@H]3CC[C@H]4C[C@H](O)CC[C@]4(C)[C@H]3C(=O)C[C@]12C,-3.96% (inactive),
COc1cc2c(c(OC)c1OC)-c1ccc(OC)c(=O)cc1[C@@H](NC(C)=O)CC2,,58 nM (active)
CC(CCc1ccccc1)NC(C)C(O)c1ccc(O)cc1 (centres undefined),-0.519% (inactive),
O=c1[nH]c2ccccc2n1CCCN1CCC(n2c(=O)[nH]c3cc(Cl)ccc32)CC1,16.1% (inactive),
O=c1[nH]c2ccccc2n1C1CCN(CCCC(c2ccc(F)cc2)c2ccc(F)cc2)CC1,-17.1% (inactive),
CNCC(O)c1ccc(O)cc1 (centres undefined),-8.1% (inactive),
CCCC(C)(COC(N)=O)COC(=O)NC(C)C (centres undefined),2.04% (inactive),
CCn1cc(C(=O)O)c(=O)c2ccc(C)nc21,-11.5% (inactive),
COc1ccccc1N1CCNCC1,6.38% (inactive),
Cc1ccc(S(=O)(=O)N[C@@H](CCCCN)C(=O)CCl)cc1,-2.41% (inactive),
C[C@@H]1O[C@@H](O[C@H]2C[C@@H](O)[C@]3(CO)[C@H]4[C@H](O)C[C@]5(C)[C@@H](C6=CC(=O)OC6)CC[C@]5(O)[C@@H]4CC[C@]3(O)C2)[C@H](O)[C@H](O)[C@H]1O,-0.382% (inactive),
O=C1NCN(c2ccccc2)C12CCN(CC1COc3ccccc3O1)CC2 (centres undefined),-1.48% (inactive),
c1ccc(C2CC2)c(OCC2=NCCN2)c1,1.85% (inactive),
CC[N+](CC)(CC)CC,-1.61% (inactive),
NN=C(N)N,,inactive
CCC1(C2=NCCN2)Cc2ccccc2O1 (centres undefined),-0.671% (inactive),
Cc1cccc(C)c1NC1=NCCCS1,6.12% (inactive),
Cc1ncc(CNC(=O)N(CCCl)N=O)c(N)n1,-0.63% (inactive),
NCC1(CC(=O)O)CCCCC1,4.72% (inactive),
N#CC(C#N)=Cc1ccc(O)c(O)c1,-0.867% (inactive),
CCCN1CCC[C@@H]2Cc3nc(N)ncc3C[C@H]21,-24.1% (inactive),
COC[C@H]1OC(=O)c2coc3c2[C@@]1(C)C1=C(C3=O)C2CCC(=O)[C@@]2(C)C[C@H]1OC(C)=O (some centres undefined),-1.11% (inactive),
